# Data reported in PubChem BioAssay.
# Calls of active or inactive are those of the source. Unless noted, no rule for the calls is given here.
# Assays:
# [1] = test system: Wnt5a (protein binding on small-molecule microarray); assay: Wnt5a binders on small-molecule microarray, primary screen, biophysical, 635/667 nm fluorescence (AID 1142); settings: 635 nm fluorescence, higher = more signal;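 also: fluorescence read at 667 nm with signal to noise per printed feature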
# [2] = cell viability in Huh7 cells, primary screen, cytotoxicity control for HCV replication inhibitor project, CellTiter-Glo luminescence, basal, 48 h (AID 1143); settings: Huh7 HCV replicon, higher = more signal, called active from +8 up or from −8 down;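 also: Huh7 hepatoma cells carrying a hepatitis C replication reporter with no stimulus; test concentration not given here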
# [3] = P. aeruginosa biofilm formation inhibitors, primary screen, PAO1 strain, BacTiter-Glo luminescence, LB-PBS (AID 1144); settings: 12 h, higher = more signal
# [4] = CREB reporter modulators without forskolin, primary screen, cell-based, PC12, CRE-LacZ reporter, unstimulated (AID 1145); settings: no forskolin, luminescence, 4.5 h, higher = more signal, called active from +8 up or from −8 down
# [5] = CREB reporter modulators under forskolin, primary screen, cell-based, PC12, CRE-LacZ reporter, forskolin-stimulated (AID 1146); settings: luminescence, 4.5 h, higher = more signal, called active from +8 up or from −8 down;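 also: PC12 cells with 6xCRE LacZ reporter stimulated by forskolin 10 µM; beta-galactosidase reporter signal reflecting CREB driven transcription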
# [6] = molecular target: Streptavidin (Streptomyces avidinii) (UniProt P22629); assay: streptavidin binders on small-molecule microarray, primary screen, artefact control for SMM compound annotation, biophysical, 635/667 nm fluorescence (AID 1147); settings: streptavidin binding, higher = more signal;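 also: signal reflects streptavidin binding to arrayed compounds as a control protein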
# [7] = small-molecule binders of probe aInhba, primary screen, biochemical, small-molecule microarray, 635/667 nm fluorescence (AID 1148); settings: higher = more signal;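 also: score merges 667nm spot fluorescence with signal-to-noise for antibody binding to printed compounds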
# Torsin-1A (Homo sapiens) [8] = molecular target: Torsin-1A (Homo sapiens) (UniProt O14656); assay: torsin A binders from cell lysate, primary screen, small-molecule microarray, wild-type, 635/667 nm (AID 1149); settings: COS7 hTOR1A-WT lysate, 635 nm fluorescence, higher = more signal
# Torsin-1A (Homo sapiens) [9] = molecular target: Torsin-1A (Homo sapiens) (UniProt O14656); assay: small-molecule binders of mutant TOR1A in lysate, primary screen, cell lysate, small-molecule microarray, COS7 lysate, 635/667 nm fluorescence (AID 1150); settings: COS7 hTOR1A mutant lysate, 635 nm fluorescence, higher = more signal;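 also: score pools 667 nm emission and signal to noise measuring lysate protein binding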
# [10] = test system: Sonic hedgehog protein (Shh); assay: small-molecule binders of Shh protein, primary screen, biochemical, small-molecule microarray, 635/667 nm fluorescence (AID 1151); settings: small-molecule microarray binding, 635 nm fluorescence; higher = more signal;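 also: Shh protein binding to compounds spotted on small-molecule microarray slides; score combines spot fluorescence intensity with signal-to-noise across triplicate slides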
# Sequence of Torsin-1A (Homo sapiens) (O14656 whole entry, looked up): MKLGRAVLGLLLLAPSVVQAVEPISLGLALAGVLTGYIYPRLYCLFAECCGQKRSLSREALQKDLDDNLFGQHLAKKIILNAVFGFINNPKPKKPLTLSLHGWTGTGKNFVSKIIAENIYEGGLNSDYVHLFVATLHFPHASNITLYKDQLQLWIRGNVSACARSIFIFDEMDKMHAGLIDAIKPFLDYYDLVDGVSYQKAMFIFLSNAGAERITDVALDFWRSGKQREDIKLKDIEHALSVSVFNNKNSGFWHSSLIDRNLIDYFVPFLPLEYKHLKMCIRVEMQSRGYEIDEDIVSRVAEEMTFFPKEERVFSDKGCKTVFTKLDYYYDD
# Sequence of Streptavidin (Streptomyces avidinii) (P22629 whole entry, looked up): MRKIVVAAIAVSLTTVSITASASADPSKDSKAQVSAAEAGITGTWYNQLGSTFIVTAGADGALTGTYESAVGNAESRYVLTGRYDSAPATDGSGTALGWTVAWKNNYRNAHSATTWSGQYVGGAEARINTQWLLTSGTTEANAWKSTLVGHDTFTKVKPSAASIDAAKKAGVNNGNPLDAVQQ
Structure (SMILES),composite z-score [1],z-score [2],z-score [3],z-score [4],z-score [5],composite z-score [6],composite z-score [7],composite z-score (Torsin-1A (Homo sapiens) [8]),composite z-score (Torsin-1A (Homo sapiens) [9]),composite z-score [10]
CC(CCN1CCCc2nc(C)c(C)cc21)=NOC(C)CN1CCCCc2nc(C)c(C)cc21 (stereo not given),0.277,-0.466 (inactive),-0.624 (inactive),-0.31 (inactive),0.527 (inactive),0.666,0.0074,-0.109,0.631,1.05
CO[C@H]1COC(=O)[C@H](C)NC(=O)CC=C[C@@H](C)[C@H](OC)COC(=O)[C@@H](OCc2ccccc2)C=C[C@@H]1C,-0.0911,0.382 (inactive),0.213 (inactive),0.971 (inactive),-0.262 (inactive),-0.697,-0.0791,0.57,-0.0163,0.683
CO[C@@H]1COC(=O)[C@H](CCSC)NC(=O)CC=C[C@@H](C)COC(=O)CCC[C@H]1C,-0.277,-2.75 (inactive),-0.88 (inactive),0.341 (inactive),0.85 (inactive),-1.47,-0.255,4.03,4.08,2.27
CCOC(=O)[C@H](Cc1ccccc1)NC(=O)CCC1CC(OC(=O)NCc2cccc3ccccc23)CC2(CCCC(COC(=O)NCC(c3ccccc3)c3ccccc3)O2)O1 (stereo not given in full),0.177,-1.43 (inactive),-0.873 (inactive),0.286 (inactive),0.155 (inactive),0.164,-0.154,0.45,0.0748,0.613
CCOC(=O)[C@H](CC(C)C)NC(=O)CCC1CC(OC(=O)NCc2ccc3c(c2)OCO3)CC2(CCCC(COC(=O)NCCCN3CCCC3=O)O2)O1 (stereo not given in full),0.353,-0.255 (inactive),-0.767 (inactive),0.0167 (inactive),-0.413 (inactive),0.657,0.0154,0.232,0.92,1.74
CC(C)CON=C1C[C@@H](O)[C@@H](O)[C@@H]2[C@@H]3C(=O)N(C[C@@H]4CCCO4)C(=O)[C@@H]3CC[C@@H]12,0.0867,1.13 (inactive),-0.184 (inactive),-0.0246 (inactive),0.436 (inactive),-0.265,-0.0987,-0.25,0.0844,-0.321
CO[C@H]1COC(=O)CC=C[C@@H](C)[C@H](OC)COC(=O)CCC[C@@H]1C,-0.0494,-0.127 (inactive),-0.913 (inactive),-0.482 (inactive),0.0877 (inactive),0.0616,-0.153,1.89,0.33,1.18
COC(=O)[C@H](C)NC(=O)CCC1CC(OC(=O)NCc2ccc3c(c2)OCO3)CC2(CCCC(COC(=O)NCCc3ccccc3OC)O2)O1 (stereo not given in full),-0.0418,-0.643 (inactive),0.301 (inactive),0.0167 (inactive),0.711 (inactive),-0.0673,-0.154,0.465,0.182,-0.004
COc1cccc([C@H]2Oc3ccc(OC)cc3C(=NOC(C)CN3CCCCc4nc(C)c(C)cc43)[C@@H]2O)c1 (stereo not given in full),0.292,-1.77 (inactive),0.979 (inactive),5.7 (inactive),0.323 (inactive),-0.519,-0.024,0.242,-0.14,0.291
COC(=O)CC=C[C@@H](C)[C@@H]1C=C[C@H](O)[C@@H](CO)O1,-0.27,0.362 (inactive),-0.159 (inactive),0.648 (inactive),1.03 (inactive),0.89,-0.163,0.473,0.448,0.495
COc1ccc(COC(=O)NN=C2C[C@@H](O)[C@@H](O)[C@@H]3[C@@H]4C(=O)N(Cc5ccccc5)C(=O)[C@@H]4CC[C@H]23)cc1,-0.419,-0.541 (inactive),0.43 (inactive),0.702 (inactive),-0.0005 (inactive),0.273,-0.753,-0.429,-0.186,-1.44
CO[C@@H]1COC(=O)CC=C[C@@H](C)[C@@H]2C=C[C@H](O)[C@@H](COC(=O)CC=C[C@H]1C)O2,-0.186,-0.256 (inactive),0.177 (inactive),0.877 (inactive),-0.0355 (inactive),-0.0274,-0.255,2.58,1.72,2.13
CC(C)=CCCC(C)=CCON=C1C[C@@H](O)[C@@H](O)[C@@H]2[C@@H]3C(=O)N(c4ccc(F)cc4F)C(=O)[C@@H]3CC[C@@H]12,0.291,-1.52 (inactive),-0.665 (inactive),1.24 (inactive),0.671 (inactive),1.45,-0.152,0.815,-0.0827,1.97
O=C1[C@H]2[C@H]3[C@H](O)[C@H](O)CC(=NOCc4ccccc4)[C@H]3CC[C@H]2C(=O)N1Cc1ccc2c(c1)OCO2,-0.0988,-1.96 (inactive),1.66 (inactive),-0.203 (inactive),-0.915 (inactive),0.484,-0.15,0.0874,0.172,0.394
O=C1CCCC=C1C(O)CCCCBr (stereo not given),0.0756,-3.99 (inactive),-0.548 (inactive),1.37 (inactive),27 (active),1.51,-0.0523,0.201,0.686,0.333
O=C1C[C@@H](O)[C@@H](O)[C@@H]2[C@@H]3C(=O)N(Cc4ccc5c(c4)OCO5)C(=O)[C@@H]3CC[C@H]12,-0.005,-0.104 (inactive),-0.396 (inactive),0.516 (inactive),0.244 (inactive),0.139,-0.152,0.0825,0.339,0.256
CO[C@H]1COC(=O)CC=C[C@@H](C)[C@H](OC)COC(=O)[C@@H]2CCCN2C(=O)CC=C[C@@H]1C,-0.0779,0.192 (inactive),0.474 (inactive),0.251 (inactive),-0.759 (inactive),-0.407,-0.186,1.72,2.49,2.18
CC(C)(C)N1C(=O)[C@H]2[C@H]3[C@H](O)[C@H](O)CC(=NOCc4ccccc4)[C@H]3CC[C@H]2C1=O,0.0771,0.899 (inactive),-0.192 (inactive),0.968 (inactive),0.183 (inactive),1,0.0342,-0.65,0.155,-0.587
COC(=O)[C@H](C)NC(=O)CCC1CC(OC(=O)NCCc2ccc(F)cc2)CC2(CCCC(COC(=O)NCCC(C)C)O2)O1 (stereo not given in full),0.255,-0.872 (inactive),-1.41 (inactive),0.109 (inactive),0.283 (inactive),0.0943,0.0047,-0.184,-0.0067,1.22
COC(=O)CC=C[C@@H](C)[C@@H](C=NOC[C@H]1O[C@H](c2ccccc2)C=C[C@@H]1Oc1ccc(OC)cc1)NS(=O)(=O)c1ccc(C)cc1,-0.308,-0.588 (inactive),-0.00695 (inactive),3.13 (inactive),0.519 (inactive),-0.184,-0.23,-1.46,0.339,-0.863
CCN1C(=O)[C@H]2[C@H]3[C@H](O)[C@H](O)CC(=NO[C@@H](C)c4cn([C@H](CO)Cc5ccccc5)nn4)[C@@H]3CC[C@H]2C1=O,0.283,-0.0863 (inactive),0.451 (inactive),0.727 (inactive),0.511 (inactive),-0.138,0.0051,0.651,0.435,0.486
CO[C@H]1COC(=O)CC=C[C@H](C)[C@@H](OC)COC(=O)[C@@H](C)NC(=O)CC=C[C@@H]1C,0.0073,-1.42 (inactive),-1.15 (inactive),-0.0824 (inactive),0.123 (inactive),-0.343,-0.233,3.05,2.16,2.14
COC(=O)[C@@H]1CC[C@H](C)[C@@H](c2ccc(C)cc2)N1C(=O)c1ccc(C=NOC[C@@H](C)[C@H](OCc2ccccc2)C(C)C)cc1,0.156,-1.17 (inactive),0.978 (inactive),6.15 (inactive),-0.207 (inactive),0.409,-0.018,0.0707,0.537,1.28
CO[C@H]1COC(=O)CC=C[C@H](C)COC(=O)[C@@H](C)NC(=O)CC=C[C@@H]1C,0.042,-2.06 (inactive),-1.59 (inactive),-0.31 (inactive),-0.0543 (inactive),0.0677,-0.25,2.78,2.8,2.08
C#CCCCON=C1C[C@@H](O)[C@@H](O)[C@@H]2[C@@H]3C(=O)N(c4ccc(F)cc4F)C(=O)[C@@H]3CC[C@@H]12,0.09,-0.459 (inactive),0.589 (inactive),-0.564 (inactive),-0.392 (inactive),-0.091,-0.213,0.061,0.0576,0.351
COc1cccc([C@H]2Oc3ccc(OC)cc3C(=NO[C@H](C)c3cn([C@H](CO)Cc4ccccc4)nn3)[C@@H]2O)c1,-0.0943,0.474 (inactive),0.829 (inactive),3.87 (inactive),-0.345 (inactive),-0.706,-0.104,-0.0667,1.44,0.326
COC(=O)CC=C[C@@H](C)[C@@H](C=NO[C@H](C)c1cn([C@@H]2COC[C@H]2O)nn1)NS(=O)(=O)c1ccc(C)cc1,-0.0155,0.23 (inactive),-0.668 (inactive),1.08 (inactive),-0.112 (inactive),-0.262,0.0173,0.68,0.429,0.691
CC(C)CON=C1[C@H]2CCn3c(=O)n(Cc4cc5c(cc4Cl)OCO5)c(=O)n3[C@H]2[C@H](O)[C@@H]2O[C@H]12,0.26,-2.89 (inactive),0.376 (inactive),1.87 (inactive),0.819 (inactive),1.49,-0.0332,1.39,0.49,0.504
COc1cccc([C@H]2Oc3ccc(OC)cc3C(=NOC[C@@H](C)[C@H](OCc3ccccc3)C(C)C)[C@@H]2O)c1,0.276,-0.324 (inactive),0.508 (inactive),0.666 (inactive),0.649 (inactive),-0.234,-0.106,0.577,0.83,0.115
